Data reported in the supplement of paper PMC3334620.
Whole data set: some 33,000 sequences, median “E-score (-0.5 to 0.5)” near -0.035, cut for the highest 2% near 0.34. The full list was thinned out, with the highest values kept by preference.

Molecular target: T1, Mot3 (UniProt P54785)
T1 sequence: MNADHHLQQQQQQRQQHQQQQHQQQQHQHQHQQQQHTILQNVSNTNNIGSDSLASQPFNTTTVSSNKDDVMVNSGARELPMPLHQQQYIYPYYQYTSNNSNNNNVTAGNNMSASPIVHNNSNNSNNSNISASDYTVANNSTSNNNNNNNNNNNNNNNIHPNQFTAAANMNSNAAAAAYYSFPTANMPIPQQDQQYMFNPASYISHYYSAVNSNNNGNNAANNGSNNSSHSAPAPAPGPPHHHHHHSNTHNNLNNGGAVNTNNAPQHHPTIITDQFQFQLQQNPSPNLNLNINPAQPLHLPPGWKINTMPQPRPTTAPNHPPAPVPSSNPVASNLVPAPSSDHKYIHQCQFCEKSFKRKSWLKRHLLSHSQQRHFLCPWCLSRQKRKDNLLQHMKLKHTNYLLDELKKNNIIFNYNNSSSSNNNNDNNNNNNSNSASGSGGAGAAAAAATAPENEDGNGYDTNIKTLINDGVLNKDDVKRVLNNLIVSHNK
Experiment: PBM E-score (8-mer binding enrichment) (E-score (-0.5 to 0.5)); higher = stronger / more preferred TF binding
Conditions: protein concentration: 200 nM; construct: GST-full length
Outline: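 GST-tagged yeast TFs (full-length or DNA-binding domain) were made by PURExpress in vitro transcription/translation and applied at about 100-200 nM to universal all-10-mer Agilent arrays. The arrays were made double-stranded by primer extension, on fresh or once-stripped slides. Bound protein was detected with fluorescent anti-GST, and scans were normalised with masliner. Each ungapped eight-base word, pooled with its reverse complement, received an E-score (modified Wilcoxon-Mann-Whitney statistic) from the Universal PBM Analysis Suite.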

| Sequence | PBM E-score |
| --- | --- |
| AAATGTAA | 0.346 |
| ATTTACGC | 0.239 |
| AGGAAGCC | -0.161 |
| CGGTAATC | -0.149 |
| ACAAGGCT | 0.111 |
| AGCAGGCG | 0.148 |
| CCCAGCGC | -0.0444 |
| AAACATGG | 0.222 |
| TACATGTA | 0.408 |
| CCCGACGC | -0.262 |
| TCCTCCAA | -0.0985 |
| AGGTCGAA | 0.00993 |
| AGGCATAG | 0.274 |
| CCGCAAGG | -0.128 |
| CCCAACGA | -0.0748 |
| GACACGAC | 0.31 |
| ACAGGCCA | 0.296 |
| ATGCCTGC | 0.407 |
| CGAGGCAA | 0.318 |
| ATCAGGCA | 0.481 |
| GTCAGGGA | -0.339 |
| GGGCGTAA | 0.135 |
| ACCATCAA | -0.0603 |
| ATTAACAA | 0.328 |
| AAGGTAGA | -0.0631 |

| Sequence | PBM E-score |
| --- | --- |
| AGCCCGAT | -0.195 |
| AGTTAGGA | 0.108 |
| AGGTGTAA | 0.26 |
| GATGCCTA | 0.439 |
| CTGCTTGC | 0.0147 |
| CTGCAGGA | 0.291 |
| GTCCGGAC | 0.0843 |
| CCAGGAAC | 0.406 |
| GGGTTCTA | -0.176 |
| ACAAAGGG | -0.0152 |
| TATACGAA | 0.0446 |
| CTTGCCGC | -0.231 |
| AGACGATC | -0.288 |
| CGTGTCAC | 0.157 |
| GCCTGTAA | 0.391 |
| ACCGTGCC | 0.336 |
| CGTGTGTA | 0.349 |
| AACACGTA | 0.32 |
| GCTGTGAC | -0.128 |
| TCATGTCA | 0.283 |
| ACCATTAC | 0.168 |
| CCGCTAAC | -0.0566 |
| GAGGTAAA | 0.0852 |
| CATGTTAA | 0.411 |
| CGTGTAAC | 0.351 |

| Sequence | PBM E-score |
| --- | --- |
| ATTGGCAC | -0.068 |
| CTTGTAAA | 0.378 |
| AGGCCTCA | -0.247 |
| AGTACATG | 0.289 |
| ATATGTAG | 0.202 |
| AACATGTT | 0.387 |
| GAATACAA | 0.214 |
| GGAGCCAA | -0.117 |
| AGCAGGAA | 0.395 |
| CCAATCCC | -0.127 |
| GGTGACAA | -0.12 |
| GCGGTCAA | -0.0964 |
| GACATGGA | 0.167 |
| ATAGACCC | 0.178 |
| ATGTAGGC | 0.361 |
| TGGTGTAA | 0.186 |
| CACAACAG | 0.181 |
| ATTCTGAG | 0.0253 |
| AGGAACTC | 0.396 |
| ACAGACTG | -0.0643 |
| CTCGTCTA | -0.168 |
| AAGTAGGG | -0.08 |
| TACACCGA | 0.0164 |
| GCAAGGCA | 0.469 |
| ACCTCTTG | -0.0648 |

| Sequence | PBM E-score |
| --- | --- |
| ATGTAACC | 0.166 |
| GAACCTCA | -0.0997 |
| AGCAGGCC | -0.0206 |
| ATAGGTAA | 0.356 |
| CAGGGACG | 0.0493 |
| CGTTACAC | 0.274 |
| CGCGTTAA | 0.368 |
| CAGAACCC | -0.0803 |
| GCTAACTA | 0.00452 |
| GTTACGTA | 0.177 |
| CCATGATA | -0.147 |
| ATGAATGG | -0.0783 |
| CGCCCAAG | -0.105 |
| TATTTCAA | 0.159 |
| ATAAGGCC | -0.142 |
| ACTAGGTG | 0.125 |
| CTGTGTTA | 0.334 |
| GTGACACA | 0.0545 |
| AGATGTTG | -0.102 |
| ACCGTGTC | 0.216 |
| CAAGGTGC | 0.0747 |
| GCCCTAGC | -0.184 |
| CTACACGA | 0.377 |
| GATTACAC | 0.419 |
| GCTGTGAA | 0.0424 |

| Sequence | PBM E-score |
| --- | --- |
| AAAGGAAT | -0.0306 |
| AAGACAGA | 0.149 |
| GGCACGGA | 0.397 |
| GATTGAAC | 0.142 |
| AACAGCAA | 0.0647 |
| GTACAGGA | 0.343 |
| ATTACGCC | 0.102 |
| CAATGAGG | -0.197 |
| ACATGTAC | 0.333 |
| AGTGTGCC | 0.355 |
| CTGTGGCC | -0.0368 |
| CTGTCTCA | -0.258 |
| GCGTGTAA | 0.431 |
| ATGAGAAC | 0.00278 |
| CTACATGA | 0.361 |
| CGCTCAGA | 0.0235 |
| TCCAGGAA | 0.316 |
| CCACGGTC | -0.385 |
| AAATGCCA | -0.105 |
| GTTTTATA | 0.101 |
| CGTGTAGA | 0.414 |
| GTAGGCAA | 0.49 |
| AATGCCGA | -0.249 |
| AGAGGCGA | -0.227 |
| CATGTTAG | 0.332 |

| Sequence | PBM E-score |
| --- | --- |
| AGTGCCAG | -0.0756 |
| AATCCATC | -0.21 |
| AAGTTTAA | 0.068 |
| AGCGTGCG | -0.185 |
| AGAACTAT | -0.0425 |
| TACACGCA | 0.346 |
| CAGTGCGC | -0.292 |
| CAAGGCAG | 0.0705 |
| GAAGATAC | -0.078 |
| AAACGCTA | -0.0463 |
| CATGTAAA | 0.436 |
| AACATGAT | 0.349 |
| GCATTCTA | 0.0333 |
| CTTAAGGC | 0.314 |
| GGGGTCTA | -0.0481 |
| AAGGCAGT | -0.0323 |
| CCATGTAC | 0.327 |
| CCGATCAC | -0.0956 |
| ACCTAAGC | 0.0128 |
| AAGGTCTG | -0.0775 |
| CAGGCTCA | 0.392 |
| CGGGAACA | 0.147 |
| GCATTTGA | 0.0576 |
| CCTATTGA | 0.124 |
| CTTAGGCC | -0.0744 |

| Sequence | PBM E-score |
| --- | --- |
| AGGAACAC | 0.404 |
| ACGTAGGA | 0.184 |
| CACTGTCC | -0.196 |
| ATTTTTAC | 0.34 |
| ACGGAAAC | -0.122 |
| TCAGGAAA | 0.394 |
| ATATGTAC | 0.274 |
| AAGGTAGC | 0.149 |
| ACATCTTA | 0.0996 |
| CCACATGA | 0.0141 |
| AACAGGTA | 0.269 |
| CTAGGTCA | -0.135 |
| GGCAGGAA | 0.419 |
| AATTGCCG | -0.145 |
| TATGTCAA | 0.363 |
| CGGAAATC | -0.109 |
| ATCCTTAA | 0.00499 |
| CTAGATAC | -0.0863 |
| CTTGATAC | 0.00505 |
| CATTACAA | 0.301 |
| ACTTGATA | 0.0522 |
| ACATAGGT | 0.282 |
| ACATGAAC | 0.256 |
| CACAGAAG | -0.00641 |
| CATTGTGA | -0.0102 |

| Sequence | PBM E-score |
| --- | --- |
| GACCTAAA | -0.086 |
| GATGCTAC | -0.122 |
| CCACAATA | -0.0891 |
| AGGAACTG | 0.413 |
| ATGACACA | 0.313 |
| ACTCGAAT | 0.00379 |
| GAAGCCAC | -0.196 |
| CGTGTCAG | 0.223 |
| ACCAAATC | -0.166 |
| GAGCGCTC | -0.331 |
| CCAGGCAA | 0.477 |
| ACACGGGC | 0.259 |
| CCAACCAC | 0.083 |
| ACTCAAAA | -0.0489 |
| CATGTTGA | 0.401 |
| ACCTTGCT | -0.0444 |
| ATGCGCTG | -0.00636 |
| ATTGCCGA | -0.0541 |
| ATAGCGCA | -0.0413 |
| CAGACACC | -0.0175 |
| AGTTATAA | 0.163 |
| AGGTACCC | 0.361 |
| GGCAGGCC | -0.165 |
| ACAACCAA | 0.00653 |
| CCTAGAAA | 0.0447 |

| Sequence | PBM E-score |
| --- | --- |
| GTTGTGTA | 0.373 |
| CCGGGGTC | -0.135 |
| TGCAGCCA | -0.192 |
| ATCGGACA | -0.0499 |
| TCATGTAA | 0.414 |
| AGTAGGAC | -0.258 |
| CTTACACA | 0.3 |
| GTACCTTA | 0.355 |
| AGCACCTA | 0.199 |
| CCACTACG | -0.0192 |
| ACCGCTCC | -0.258 |
| ATGAACTC | -0.14 |
| GACACGGA | 0.22 |
| AGGAAAAC | 0.416 |
| ATGGATTG | 0.0625 |
| CGCTGTGC | -0.0145 |
| GGCACCTA | 0.357 |
| CTACACAA | 0.29 |
| ATTACGTA | 0.354 |
| GCTTACAA | 0.197 |
| CTTCGGTC | -0.0958 |
| AGCGTGCC | 0.343 |
